Shown are actives, neighbours in structure and some others; about 8% of the full set was active somewhere.
HCV inh: inhibitors of hepatitis C virus infection. Huh7.5.1 HCVcc-Cre infection, luciferase reporter, 44 h. Potency, µM (series often up to 41.8 µM), for the others: at the top dose activity change, negative = inhibition, actives largely listed as inhibitors. 340,000 compounds, 3.4% hits. AID 651820; active = well fitted inhibition curve with a large enough effect; inconclusive = small, poorly fitted or top-dose-only effect, or another doubt; inactive = no such curve, though single readings can be large or run the other way; also: potency is read from the fitted curve at half-maximal effect; % is scaled to controls: 0 for no effect and ±100 for the full control effect
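1,000 cells/well; 4 h culture; + compound; + HCVcc-Cre (~0.5 moi); 44 h; luciferase substrate, RT 15 min; read 15 sec.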
LASV entry inh: Lassa virus entry inhibition; Lassa virus pseudotype entry inhibition, cell reporter; Potency, µM (doses to about 37.9 µM), for the others: at the top dose activity change, negative = inhibition, usual class: inhibitors; 300,000 compounds, 1.2% hits; AID 540256; calls by dose curve; tested in HEK293 cells; also: potency is read from the fitted curve at half-maximal effect; % is scaled to controls: 0 for no effect and ±100 for the full control effect; nearly all actives have a fitted effect of over 50% in size
HCMV inh: human cytomegalovirus inhibition; HFF cells, HCMV-luciferase reporter, 72 h; active compounds read low; activity change, negative = inhibition, % at 57.5 µM; 410,000 compounds, 4.5% hits; in the data active = activity change below about -60%; inconclusive = no clear call, values can overlap the other calls; inactive = above about -39%; also: % is scaled to controls: 0 for no effect and ±100 for the full control effect
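Human foreskin fibroblasts infected with luciferase-reporter HCMV at MOI 1 PFU/cell, compounds at two doses. Luciferase measured 72 h post infection; normalized to buffer-only basal and Salinomycin (10uM) controls.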
FMDV inh: foot and mouth disease virus antiviral activity. FMDV antiviral cell-based qHTS. Potency, µM (series often up to 57.9 µM), without a hit: at the highest dose activity change, negative = inhibition, hits mostly inhibitors. 410,000 compounds, 1.2% hits. AID 1159524; calls by dose curve; tested in HEK293T cells; also: read-out not given here; potency is read from the fitted curve at half-maximal effect; % is scaled to controls: 0 for no effect and ±100 for the full control effect; nearly all actives have a fitted effect of over 45% in size
SARS PLP yeast: inhibitors of SARS-CoV papain-like protease in yeast; AID 485353; S. cerevisiae expressing SARS-CoV PLpro, growth rescue; 330,000 compounds, 0.19% hits; Potency, µM (series often up to 32.9 µM), for inactives: top-dose activity, positive = growth rescue, actives largely listed as activators; calls by dose curve; also: potency is read from the fitted curve at half-maximal effect; 0% is about no effect; nearly all actives have a fitted effect of over 55% in size
Marburg entry inh: blocks Marburg virus binding to or entry into cells; Marburg virus pseudotyped entry inhibition, cell reporter; Potency, µM (titrated, usually from 37.8 µM), for inactives: top-dose activity change, negative = inhibition, hits mostly inhibitors; 300,000 compounds, 1.8% hits; calls by dose curve; tested in HEK293 cells; also: potency is read from the fitted curve at half-maximal effect; % is scaled to controls: 0 for no effect and ±100 for the full control effect
Numbers without * were called inactive; [ ] = remark or other dose.

CCCCNC(=O)c1nc(-c2cccs2)oc1-c1ccc(Cl)cc1 was read as HCMV inh 16 and FMDV inh -19%.
CN(C)c1ccc(/C=N/N(CCC(=O)NC(C)(C)C)C2=NS(=O)(=O)c3ccccc32)cc1 was read as HCV inh 3%, LASV entry inh inconclusive, HCMV inh -15, FMDV inh -17%, SARS PLP yeast 0% and Marburg entry inh -26%[46.1 µM].
`O=S(=O)(CCc1nc2ccccc2[nH]1)c1ccc(Cl)cc1` gave HCV inh 2%, LASV entry inh 2%, HCMV inh -61*, FMDV inh -6%, SARS PLP yeast 1% and Marburg entry inh -9%.
CCC(C)NC(=O)CCCN1C(=O)CCn2nc(-c3cccn3C)cc21 (stereo not drawn) was read as LASV entry inh 19%[46.1 µM], HCMV inh 9 and FMDV inh 0%.
Screening O=C(NC(=S)Nc1nc(-c2ccc([N+](=O)[O-])cc2)cs1)c1ccco1 returned HCV inh -4%, LASV entry inh 12%, HCMV inh -84*, FMDV inh 8%, SARS PLP yeast -3% and Marburg entry inh -17%.
COC(=O)c1ccc(CN2C(=O)[C@]3(OCCC=C[C@@H]3C)c3c(Br)cccc32)cc1 was read as Marburg entry inh -7%[14.2 µM].
`O=C(CCc1ccccc1)N/N=C/c1cccc([N+](=O)[O-])c1` gave HCV inh 1%, HCMV inh 87, FMDV inh 8% and SARS PLP yeast -1%.
For CSc1ncc2c(n1)-c1cc(C)ccc1SC2 the results were HCV inh 8.9µM*, LASV entry inh -11%, HCMV inh -98*, FMDV inh -10%, SARS PLP yeast 8% and Marburg entry inh inconclusive.
CC(C)=CCC12CC3[C@@H](O)C(C(=O)c4ccccc4)(C1=O)C(=O)C(CC=C(C)C)(C2=O)C3(C)C (stereo partly drawn) was read as LASV entry inh inconclusive and Marburg entry inh -26%[14.2 µM].
Screening O=C(N/N=C/c1c[nH]c2ccccc12)c1cc(-c2ccc3ccccc3c2)n[nH]1 returned HCV inh 10µM*, LASV entry inh inconclusive, HCMV inh -19, FMDV inh -22%, SARS PLP yeast -3% and Marburg entry inh inconclusive.
`O=C(CN1CCN(Cc2ccccc2)CC1)N/N=C/c1ccccc1F` gave HCV inh 12%, LASV entry inh 27%, HCMV inh -8, FMDV inh 8%, SARS PLP yeast 0% and Marburg entry inh 19%[46.1 µM].
For O=C(COc1ccc(C(=O)c2ccc(F)cc2)cc1)Nc1cccc(S(=O)(=O)N2CCOCC2)c1 the results were HCV inh 6.3µM*, LASV entry inh inconclusive, HCMV inh -18, FMDV inh 32µM*, SARS PLP yeast 3% and Marburg entry inh -43%.
Nc1nc(NC(=O)c2ccccc2)nn1-c1ccccc1 was read as HCV inh 8%, LASV entry inh 21%, HCMV inh -13, FMDV inh 53%, SARS PLP yeast 9% and Marburg entry inh inconclusive.
`COc1ccc2[nH]c3c(N4CCc5ccccc5C4)ncnc3c2c1` gave HCV inh inconclusive, LASV entry inh inconclusive, HCMV inh -88*, FMDV inh 25µM*, SARS PLP yeast -19% and Marburg entry inh 0.71µM*.
`CCc1ccc(S(=O)(=O)c2cn(CC(=O)Nc3ccc(C)cc3)c3ccccc3c2=O)cc1` gave LASV entry inh -21%[46.1 µM], HCMV inh 13, FMDV inh -2% and Marburg entry inh inconclusive.
For Cc1oc2ccc(O)c(CN(C)Cc3ccccc3)c2c1C(=O)Nc1ccccc1 the results were LASV entry inh inconclusive, HCMV inh -81*, FMDV inh -25% and Marburg entry inh inconclusive.
For O=C(NC1=C(Cl)CCCC1)NC1CCCCC1Cl (stereo not drawn) the results were Marburg entry inh 12%[46.1 µM].
`Fc1ccccc1-c1noc2nc(Oc3cccc(N4CCOCC4)c3)ccc12` gave HCMV inh -29.
CCCn1c(SCC(=O)Nc2cccnc2Cl)n[nH]c1=O was read as HCV inh -2%, HCMV inh -25, FMDV inh -5% and SARS PLP yeast -4%.
For O=C(Cn1cc(S(=O)(=O)Cc2ccccc2F)c2ccccc21)N1CCOCC1 the results were HCV inh 4%, LASV entry inh -4%, HCMV inh 16, FMDV inh -7%, SARS PLP yeast 4% and Marburg entry inh inconclusive.
Screening CCN(CC)CCN(Cc1cc2cc3c(cc2[nH]c1=O)OCCO3)C(=S)NCC(C)C returned HCV inh inconclusive, LASV entry inh inconclusive, HCMV inh 12, FMDV inh -10%, SARS PLP yeast -4% and Marburg entry inh 11µM*.
Screening CCc1ccc(NC(=O)CSc2nc(=O)n(Cc3ccco3)c3c2CCC3)cc1 returned LASV entry inh inconclusive, HCMV inh -33 and FMDV inh -25%.
For Cc1nc2ccccc2n1CC(=O)NC(C)C1CC2CCC1C2 (stereo not drawn) the results were HCV inh inconclusive, LASV entry inh -19%, HCMV inh -65*, FMDV inh inconclusive, SARS PLP yeast 0% and Marburg entry inh inconclusive.
`Cc1sc2ncnc(Sc3ccccc3C(=O)Nc3ccccc3Cl)c2c1C` gave HCV inh -16%, HCMV inh -37, FMDV inh -14%, SARS PLP yeast -15% and Marburg entry inh -2%.
For CCn1c(=O)cc(OCC(=O)N2CCCCCC2)c2ccccc21 the results were HCV inh -12%, LASV entry inh -10%, HCMV inh 161, FMDV inh -13%, SARS PLP yeast 0% and Marburg entry inh -2%.
For Cc1cc(C)cc(NC(=O)CCCn2c3ccccc3c(=O)c3ccccc32)c1 the results were LASV entry inh inconclusive, HCMV inh -77* and FMDV inh inconclusive.
Cc1c(C(=O)Nc2nnc(C(F)(F)F)s2)oc2ccccc12 was read as LASV entry inh 60%[14.3 µM], HCMV inh -85*, FMDV inh 36%, SARS PLP yeast -1% and Marburg entry inh -26%.
For CCOC(=O)c1sc2nc(C)nc(SC(C)C(=O)N(C)c3ccccc3)c2c1C (stereo not drawn) the results were HCV inh inconclusive, LASV entry inh inconclusive, HCMV inh -64*, FMDV inh -17%, SARS PLP yeast -4% and Marburg entry inh inconclusive.
Screening Cc1ccc([N+](=O)[O-])cc1S(=O)(=O)NCCc1c(C)[nH]c2ccccc12 returned HCV inh -11%, LASV entry inh -16%, HCMV inh -6, FMDV inh 11%, SARS PLP yeast -3% and Marburg entry inh -3%.
For CC(C)CNc1ccc2c(n1)C(=O)N([C@H](C)C(=O)N[C@H](CO)c1ccccc1)C2 the results were HCMV inh 26.
Screening O=C1NC(=O)N2CCSC2(Cc2ccccc2)N1 (stereo not drawn) returned HCV inh 22%, LASV entry inh 10%[46.1 µM], HCMV inh -98*, FMDV inh 1% and Marburg entry inh 0%.

High-throughput results: PubChem BioAssay, National Center for Advancing Translational Sciences (NCATS)
